# p53ts 39C tox: kills p53ts cells at the nonpermissive temperature. H1299-p53A138V viability at 39C, ATP luminescence, 24 h. Potency, µM (series often up to 46.1 µM), for the others: at the top dose activity change, negative = cell killing, hits mostly cytotoxic. 130,000 compounds, 1.5% hits. AID 902; further: on the % scale 0 is the no-effect control and ±100 the full control effect; nearly all actives have a fitted effect of over 55% in size
# p53ts 32C kill: cytotoxicity in p53ts cells at permissive temperature. 130,000 compounds, 0.93% hits. Potency, µM (highest dose often 46.1 µM), without a hit: top-dose activity change, negative = cytotoxicity, hits mostly cytotoxic. H1299-p53A138V at 32C, ATP luminescence viability, 24 h;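 further: 0% = DMSO and -100% = full killing by reference compound; nearly all actives have a fitted effect of over 55% in size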
#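 Cells: H1299 p53ts (A138V), 600/well, pre-incubated 16–30 h at 37C. Cpd up to 46 uM, 24 h, 32C. Readout: ATPlite luminescence, 20 min RT. Normalization: DMSO vs tamoxifen 100 uM. AC50 by Hill equation.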
# Imprint erasure: inducers of genomic imprint erasure in mouse ES cells; mouse ES Peg3-LacZ reporter, beta-gal luminescence, 40 h; Potency, µM (titrated, usually from 60.7 µM), without a hit: at the top dose activity change, positive = activation, actives largely listed as activators; 110,000 compounds, 0.02% hits; AID 1948
#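 Readout: BetaGlo luminescence (5 min, room temp) for LacZ from the normally silent maternal Peg3 allele in female Peg3LacZ-Neo ES cells. Cells 300/well, 40 h, 37C, 5% CO2. Data normalized per plate to negative controls.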
# IkB signaling: suppresses IkB signaling in ABC-DLBCL reporter cells; ABC-DLBCL IkBa-CBG/CBR dual luciferase ratio, 4 h; response scale: scaled: untreated 0%, proteasome inhibitor 100%; Potency, µM (doses to about 57.1 µM), for inactives: at the top dose IkBa stabilization activation; 110,000 compounds, 0.04% hits; AID 445; active means well fitted curve in the direction sought with a large enough effect in the signal ratio, not every such curve was filed as active; inconclusive means small, poorly fitted or top-dose-only effect, or a change in a side signal; the % refers to the signal ratio;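 further: the direction sought is a rising ratio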
#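 Luminescence ratio of IκBα-fused green versus native red beetle luciferase in OCI-Ly3 cells, 4 h post-doxycycline with compound; red signal alone, scaled from basal (0%) to zero light (-100%), flagged nonspecific or cytotoxic effects.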
# The depositor's hits bear a star; u = inconclusive; x = no result shown; [ ] = another dose, or the depositor's remark. Most compounds without a hit are left out; they make up all but 1.8% or so of the library. Unless noted, the call rests on the fitted dose curve; in most records, active means well fitted curve in the direction sought with a large enough effect; inconclusive means small, poorly fitted or top-dose-only effect, or another doubt; inactive means no such curve, though single readings can be large; an effect the other way counts as inactive or inconclusive. Potency means the concentration at half of the fitted maximal effect.
SMILES,p53ts 39C tox,p53ts 32C kill,Imprint erasure,IkB signaling
COc1ccc2c(c1)[C@]1(C)CCC[C@](C)(CO)[C@@H]1CC2,x,x,x,3%[11.4 µM]
Cc1ccc(C(=O)NCc2ccc3c(c2)CCN3C(=O)c2ccc(C)cc2)cc1,-21%,-3%,-3%[10.9 µM],u
CCOc1ccc(-c2cc3nc(C4CCN(C(=O)OC(C)(C)C)CC4)c(C(=O)Nc4ccc(C)cc4C)cn3n2)cc1,1%,0%,-20%[10.9 µM],u
Cc1ccccc1Nc1nn2c(=O)c3ccc(C(=O)NCc4ccccc4)cc3nc2s1,-4%,-28%,-17%[10.9 µM],0%
O=C(CSc1nc2c([nH]c3ccccc32)c(=O)n1-c1ccc(Cl)cc1)NC1CCCCC1,10µM*,4%,-11%[10.9 µM],u
CC(C)c1ccc(NC(=O)c2ccc3oc(=O)c(S(=O)(=O)c4ccc(F)cc4)cc3c2)cc1,2.5µM*,10µM*,u,u
O=C1N=C(N2CCOCC2)S/C1=C1\C(=O)N(Cc2ccccc2)c2ccc(Br)cc21,15%,8%,-8%,1%
CC(C)COc1ccc(C(=O)Nc2onc3c2CCCC3)cc1,16µM*,u,-27%[10.9 µM],-2%
Clc1ccccc1-c1nc(-c2ccncc2)no1,-5%[9.22 µM],-6%[9.22 µM],-20%[10.9 µM],1%[11.4 µM]
CCc1ccc(NC(=O)c2ccc(CN3C(=O)C(C)=C(c4ccc(C)cc4)S3(=O)=O)cc2)cc1,0%,-6%,-8%[10.9 µM],-2%
CCc1ccc(-c2nc(CS(=O)CC(=O)NCCc3ccc(Cl)cc3)c(C)o2)cc1 (stereo not drawn),-26%,7%,-15%[10.9 µM],u
COc1ccc(-c2cc(=O)c3cc(OC)ccc3o2)cc1,u,u,25%,x
CCOc1ccc2nc(NC(=O)c3ccccc3)sc2c1,u,6.3µM*,-74%[10.9 µM],u
COc1ccccc1NC(=O)CSc1nnc(-c2ccc(C)cc2)o1,6.3µM*,7.9µM*,-90%,u
CN(C)c1ccc(/C=C(\C#N)c2nc3ccccc3c(=O)[nH]2)cc1,0.32µM*,0.32µM*,-6%[10.9 µM],u
Cc1cccc(NC(=O)c2ccc(CN3CC(=O)N4CCCCC4C3=O)cc2)c1C (stereo not drawn),x,0%,x,x
CCOC(=O)c1c(-c2ccccc2)oc2ccc(NS(=O)(=O)c3ccccc3)cc12,16µM*,43%,-26%[10.9 µM],u
CCCCn1c(=N)n(CCCOc2ccc(F)cc2)c2ccccc21,10µM*,u,-25%[10.9 µM],u
COc1ccccc1-c1nnc(SCCOc2ccccc2C)o1,6%,-1%,-9%[10.9 µM],u
CC(C)(C)OC(=O)N1CCC(c2c(C(=O)NCCN3CCC(Cc4ccccc4)CC3)cnn2-c2ccccc2)CC1,32µM*,u,-15%[10.9 µM],-7%
Cc1ccc(O)c(NC(=O)c2cc(-c3ccc4c(c3)OCO4)on2)c1,u,u,-43%[10.9 µM],u
CCCCS(=O)(=O)c1oc(-c2ccc(F)cc2)nc1S(=O)(=O)c1ccccc1,2µM*,10µM*,-42%[10.9 µM],u
CC(C)C(=O)Nc1ccc2c(c1)nc1n2CCSC1,-7%,-18%,-10%,-2%
COc1cccc(C2=CC(c3ccccc3F)n3c(nc4ccccc43)N2)c1 (stereo not drawn),10µM*,16µM*,-15%[10.9 µM],u
CC1CCN(CCNC(=O)c2ccc(Cn3c(SCc4ccccc4)nc4cccnc43)cc2)CC1,10µM*,u,-18%[10.9 µM],u
SMILES,p53ts 39C tox,p53ts 32C kill,Imprint erasure,IkB signaling
COc1cccc(-n2c(=O)c3sc4ccccc4c3n(CC(=O)Nc3ccccc3C)c2=O)c1,1%,-12%,-8%[10.9 µM],7%
CNC(=O)c1ccc(NC(=O)c2nsc3ccccc23)cc1,7.9µM*,7.9µM*,-70%[10.9 µM],u
CCN1C(=O)[C@H]2[C@@H]3[C@H](O)[C@H](O)CC(=O)[C@H]3CC[C@H]2C1=O,7%[9.22 µM],3%[9.22 µM],x,x
Nn1c(-c2cccs2)nc2sc3c(c2c1=O)CCCC3,u,10µM*,-54%,u
Cc1cc(N)n2ncc(-c3cccc(Br)c3)c2n1,-4%,0%,-12%,3%
Cc1cc(NC(=O)c2ccc(S(=O)(=O)N(C)C)cc2)no1,-21%,-16%,-8%,-1%
Cc1ccc(CN2C(=O)C(=O)c3cc(Br)cc(C)c32)cc1,10µM*,u,-23%[10.9 µM],u
c1ccc2nc(-c3nc4ccccc4[nH]3)ccc2c1,2µM*,3.2µM*,-94%,u
COc1cccc(-c2nccc(NCc3ccccc3)n2)c1,13µM*,20µM*,-13%,-1%[11.4 µM]
Cc1ccccc1Nc1c(-c2ccc(N3CCOCC3)cc2)nc2ccc(Cl)cn12,10µM*,u,-30%[10.9 µM],u
COc1cccc(NC(=O)C2CCN(c3ccc(Sc4ccc(C)cc4)nn3)CC2)c1,-3%,7%,-3%[10.9 µM],u
CCc1nc(-c2cc(S(=O)(=O)N3CCN(c4ccccc4F)CC3)ccc2OC)no1,-3%,-4%,-4%[10.9 µM],1%
